In the supplement of paper PMC3414501:
Where a name gives a salt, the structure may show the parent alone.

Legend:
[1] = test system: S. cerevisiae SK1 pCDA2-eGFP (USY613), sporulating; assay: CDA2-GFP sporulation assay sensitivity score (z-score vs DMSO controls); higher = stronger inhibition of sporulation, active = hit call of the paper;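 note: active if sensitivity score above 5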
[2] = test system: S. cerevisiae NKY1551 his4x/his4B, sporulating; assay: HIS4 meiotic recombination assay sensitivity score (z-score vs DMSO controls); higher = stronger inhibition of sporulation/recombination, active = hit call of the paper;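 note: active if sensitivity score above 5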
[3] = test system: S. cerevisiae AD1-9 (efflux-pump deficient), vegetative growth in YPD; assay: growth sensitivity score (doubling time z-score vs DMSO controls); higher = slower growth, strongly negative scores also mark growth inhibition (complete suppression), active = hit call of the paper
How it was run: (§1)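 Rich medium in microtiter plates was seeded with Saccharomyces cerevisiae strains BY4741 and AD1-9 at an OD600 of 0.065, and compounds were added as a 1:100 dilution of DMSO stock. A Tecan GENios reader recorded optical density every 15 min for 24 hours, with eight solvent-only wells in each experiment. Average doubling time was the time to reach a set generation point divided by generation number. The growth sensitivity score was the compound mean minus the solvent-only mean, divided by the solvent-only standard deviation.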

[4] = test system: S. cerevisiae BY4741 (wild-type), vegetative growth in YPD; assay: as above
How it was run: as §1

SMILES | CDA2-GFP sporulation assay sensitivity score [1] | HIS4 meiotic recombination assay sensitivity score [2] | growth sensitivity score [3] | growth sensitivity score [4]
CC(=O)[C@H]1CC[C@H]2[C@@H]3CCC4=CC(=O)CC[C@]4(C)[C@H]3CC[C@]12C [Progesterone] (stock concentration (mM, diluted 1:100): 10) | 16.2 (active) | 6.09 (active) | 112 (active) | 4.04 (active)
CC(C(=O)O)c1ccc(CC2CCCC2=O)cc1 (stereo not given) [Loxoprofen sodium] (stock concentration (mM, diluted 1:100): 9.1) | -0.04 (inactive) | -0.15 (inactive) | -0.52 (inactive) | -0.61 (inactive)
C[C@]12CC[C@@H]3c4ccc(O)cc4CC[C@H]3[C@@H]1CC[C@@H]2O [Beta-Estradiol] (stock concentration (mM, diluted 1:100): 10) | 0.49 (inactive) | -2.13 (inactive) | 10.3 (active) | 3.35 (active)
CN1CCC(=C2c3ccccc3CCc3sccc32)CC1 [Pizotyline] (stock concentration (mM, diluted 1:100): 10) | -0.44 (inactive) | 9.23 (active) | 161 (active) | 5.7 (active)
CN1CCCC(n2nc(Cc3ccc(Cl)cc3)c3ccccc3c2=O)CC1 (stereo not given) [Azelastine hydrochloride] (stock concentration (mM, diluted 1:100): 9.1) | 0.63 (inactive) | 10.7 (active) | 11 (active) | 0.19 (inactive)
COc1ccc(CC2c3cc(OC)c(OC)cc3CC[N+]2(C)CCC(=O)OCCCCCOC(=O)CC[N+]2(C)CCc3cc(OC)c(OC)cc3C2Cc2ccc(OC)c(OC)c2)cc1OC (stereo not given) [Atracurium besylate] (stock concentration (mM, diluted 1:100): 10) | 17.9 (active) | 0.87 (inactive) | -2.52 | -0.31 (inactive)
CCC(C)n1ncn(-c2ccc(N3CCN(c4ccc(OCC5COC(Cn6cncn6)(c6ccc(Cl)cc6Cl)O5)cc4)CC3)cc2)c1=O (stereo not given) [Itraconazole] (stock concentration (mM, diluted 1:100): 10.1) | 0.16 (inactive) | -1.94 (inactive) | 21.4 (active) | 10.9 (active)
Clc1cccc(Cl)c1NC1=NCCN1 [Clonidine] (stock concentration (mM, diluted 1:100): 10) | -1.29 (inactive) | -0.25 (inactive) | -1.44 (inactive) | -1.97 (inactive)
O=c1[nH]c(=O)n(C2CCCO2)cc1F (stereo not given) [Ftorafur] (stock concentration (mM, diluted 1:100): 10) | 0.02 (inactive) | 0.93 (inactive) | -0.92 (inactive) | 0.14 (inactive)
CN1CCN(c2c(F)cc3c(=O)c(C(=O)O)cn4c3c2SCC4)CC1 [Rufloxacin hydrochloride] (stock concentration (mM, diluted 1:100): 10) | -0.17 (inactive) | -0.04 (inactive) | 17.4 (active) | -0.18 (inactive)
NC(=O)OCC(COC(N)=O)c1ccccc1 [Felbamate] (stock concentration (mM, diluted 1:100): 14) | -0.27 (inactive) | -0.45 (inactive) | -0.62 (inactive) | -0.94 (inactive)
CNCCCC12CCC(c3ccccc31)c1ccccc12 [Maprotilline hydrochloride] (stock concentration (mM, diluted 1:100): 10) | 0.21 (inactive) | 9.12 (active) | 86.6 (active) | 2.3 (active)
Cc1c(O)c(=O)ccn1C [Deferiprone] (stock concentration (mM, diluted 1:100): 10) | 2.38 (inactive) | -0.12 (inactive) | -1.63 (inactive) | 0.2 (inactive)
C[C@H]1C[C@H]2[C@@H]3CCC4=CC(=O)C=C[C@]4(C)[C@@]3(Cl)[C@@H](O)C[C@]2(C)[C@@]1(O)C(=O)CO [Beclomethasone] (stock concentration (mM, diluted 1:100): 10) | 1.56 (inactive) | -3.46 (inactive) | 2.68 (active) | 0.52 (inactive)
CN(C)CCCC1(c2ccc(F)cc2)OCc2cc(C#N)ccc21 (stereo not given) [Citalopram hydrobromide] (stock concentration (mM, diluted 1:100): 7.9) | -1.83 (inactive) | 7.31 (active) | 0.63 (inactive) | -0.04 (inactive)
